Compound activity: PubChem, National Center for Advancing Translational Sciences (NCATS)
TbPYK inhibitor – qHTS of Trypanosoma Brucei Inhibitors. pyruvate kinase (Trypanosoma brucei), Q57TT1. TbPYK enzyme, Kinase-Glo Plus ATP luminescence, 45 min. Potency, µM (doses to about 76.8 µM), for inactives: top-dose activity, negative = inhibition, most hits filed as inhibitors. 410,000 tested, 0.12% active; active means well fitted curve in the direction sought with a large enough effect; inconclusive means small, poorly fitted or top-dose-only effect, or another doubt; inactive means no such curve, though single readings can be large; an effect the other way counts as inactive or inconclusive; further: potency means the concentration at half of the fitted maximal effect; on the % scale 0 is the no-effect control and ±100 the full control effect; nearly all actives have a fitted effect of over 50% in size
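Screened from lowest to highest concentration, compounds were pinned into TbPYK/substrate mixtures, and ADP (130 uM final) was added. Plates sat at room temperature for 45 min prior to Kinase-Glo Plus detection by luminescence.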
Cycloheximide cs – Cycloheximide Counterscreen for Small Molecule Inhibitors of Shiga Toxin. max response, %. cell reporter, cycloheximide protein synthesis inhibition counterscreen. 300,000 tested, 12% active; in the data active means max response mostly above about 13%, no sharp cut-off; inactive means mostly below about 14%; further: read at 38.3 µM for the half of the compounds with a filed dose; 0% is about no effect
NS1 function inh – qHTS Assay for Inhibitors of Influenza NS1 Protein Function; Potency, µM (series often up to 46.1 µM), for inactives: at the highest dose activity, positive = more growth; 270,000 tested, 0.4% active; AID 2326, 2010; further: potency means the concentration at half of the fitted maximal effect; actives are rising curves; nearly all actives have a fitted effect of over 50% in size
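Growth recovery, yeast-based: influenza A NS1 expressed in S. cerevisiae causes slow growth, and suppressors are detected by OD600. The parent strain without NS1 is used as positive control.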
SARS PLpro yeast – qHTS of Yeast-based Assay for SARS-CoV PLP | S. cerevisiae expressing SARS-CoV PLpro, growth rescue | 330,000 tested, 0.19% active | AID 485353, 2010 | Potency, µM (doses to about 32.9 µM), inactives show at the highest dose activity, positive = growth rescue, usual class: activators; further: potency means the concentration at half of the fitted maximal effect; 0% is about no effect; nearly all actives have a fitted effect of over 55% in size
LmPK inh – qHTS Assay for Inhibitors of Leishmania Mexicana Pyruvate Kinase (LmPK); Q27686; purified LmPK, Kinase-Glo ATP luminescence, 1 h; Potency, µM (series often up to 57.5 µM), for inactives: top-dose activity change, negative = inhibition, hits mostly inhibitors; 290,000 tested, 0.37% active; active means well fitted curve in the direction sought with a large enough effect; inconclusive means small, poorly fitted or top-dose-only effect, or another doubt; inactive means no such curve, though single readings can be large; an effect the other way counts as inactive or inconclusive; further: potency means the concentration at half of the fitted maximal effect; on the % scale 0 is the no-effect control and ±100 the full control effect
Target sequence (Q27686 whole entry, looked up): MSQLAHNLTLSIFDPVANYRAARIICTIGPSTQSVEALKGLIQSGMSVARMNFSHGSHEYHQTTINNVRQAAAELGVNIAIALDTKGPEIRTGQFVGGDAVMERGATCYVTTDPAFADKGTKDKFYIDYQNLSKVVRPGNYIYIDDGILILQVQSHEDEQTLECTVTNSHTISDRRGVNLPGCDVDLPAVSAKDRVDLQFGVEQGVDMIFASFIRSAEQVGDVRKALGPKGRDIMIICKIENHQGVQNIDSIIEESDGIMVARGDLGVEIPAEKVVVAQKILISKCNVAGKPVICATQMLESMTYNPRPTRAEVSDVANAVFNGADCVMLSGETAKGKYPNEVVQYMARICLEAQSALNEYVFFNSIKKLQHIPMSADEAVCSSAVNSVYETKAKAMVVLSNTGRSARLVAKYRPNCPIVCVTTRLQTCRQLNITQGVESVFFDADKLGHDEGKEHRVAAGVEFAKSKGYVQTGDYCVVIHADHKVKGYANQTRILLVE
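In 50 mM imidazole pH 7.2 with 7 mM MgCl2, LmPK (0.1 nM) turned over PEP (0.5 mM) and ADP (0.1 mM) for 1 h at room temperature. Luciferase read-out of ATP.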
Shiga toxin inh – A qHTS for Small Molecule Inhibitors of Shiga Toxin. 290,000 tested, 9.2% active. inhibition, % at 38.7 µM. AID 2315, 2010. Vero cells, Shiga toxin protein synthesis inhibition reporter; in the data active means inhibition mostly above about 28%, no sharp cut-off; inactive means mostly below about 43%; further: 0% is about no effect
The depositor's hits bear a star. Shown is part of a subset that was picked to be rich in hits. Unless noted, the call rests on the fitted dose curve.

Screening CC(C)CCSc1nc(N)c(C#N)cc1C#N returned TbPYK inhibitor -2%, Cycloheximide cs 33*, NS1 function inh -9%, SARS PLpro yeast -14%, LmPK inh 3% and Shiga toxin inh 11.
For Cc1ccc(C(=O)Nc2ccc(Nc3ccccc3)cc2)cc1Br the results were TbPYK inhibitor 3%.
For O=C(NCCc1ccc(F)cc1)c1cc(=O)c2ccccc2o1 the results were TbPYK inhibitor 0%, Cycloheximide cs 25*, SARS PLpro yeast -2%, LmPK inh 13% and Shiga toxin inh 30.
`C/C(=N/OC(=O)C1CC12CCC2)c1ccc(Br)cc1` (centres undefined) gave TbPYK inhibitor 0%, Cycloheximide cs 68*, SARS PLpro yeast -2%, LmPK inh 3% and Shiga toxin inh 156*.
`Cc1cccc(-c2noc(-c3ccccc3C(=O)NCC3CCCO3)n2)c1` (centres undefined) gave TbPYK inhibitor -4%, Cycloheximide cs 63*, NS1 function inh -55%, SARS PLpro yeast 9%, LmPK inh 6% and Shiga toxin inh 143*.
`CCOc1ccc(NC(=O)CN2CCCN(Cc3cc(C)ccc3C)S2(=O)=O)cc1` gave TbPYK inhibitor 4%.
`Cc1ccc(CS(=O)(=O)c2ncc(Cl)c(C(=O)Nc3nnc(C(C)C)s3)n2)cc1` gave TbPYK inhibitor 7%, Cycloheximide cs 52*, NS1 function inh 3%, SARS PLpro yeast 9%, LmPK inh 2% and Shiga toxin inh 75*.
COc1ccccc1COCC(O)CN1CCN(S(=O)(=O)c2cccc(F)c2)CC1 (centres undefined) was read as TbPYK inhibitor 3% and SARS PLpro yeast -11%.
`O=C1NC(=O)N(Cc2ccccc2)C(=O)/C1=C\c1ccco1` gave TbPYK inhibitor inconclusive, Cycloheximide cs -1, SARS PLpro yeast 2%, LmPK inh -3% and Shiga toxin inh -10.
Screening CNC(=O)ON(C(=O)NC)C1N(C)C(=S)SC1(C)C (centres undefined) returned TbPYK inhibitor -1%, Cycloheximide cs 13*, NS1 function inh -75%, SARS PLpro yeast -8%, LmPK inh 4% and Shiga toxin inh 22.
For CCc1ccc(NC(=O)CSc2nc(C)cs2)cc1 the results were TbPYK inhibitor 7%.
`COc1ccc(NC(=O)Nc2cc(C)cc(C)c2)cn1` gave TbPYK inhibitor 1%, Cycloheximide cs 15, NS1 function inh -5%, SARS PLpro yeast 0%, LmPK inh 8% and Shiga toxin inh 39.
Screening CCCC[C@@H]1CNCCN1CCc1cccc2ccccc12 returned TbPYK inhibitor -2% and SARS PLpro yeast -1%.
Screening Cn1c(O)c(C2=c3ccccc3=NC2=O)sc1=Nc1ccc(Cl)cc1 returned TbPYK inhibitor 0%, Cycloheximide cs 7.0*, NS1 function inh 11%, SARS PLpro yeast 5%, LmPK inh 1% and Shiga toxin inh 7.
`CCN(CC)CCN(C(=O)c1ccco1)c1nc2cc(C)cc(C)c2s1` gave TbPYK inhibitor -6%.
COc1ccc(C2/C(=C(/O)c3ccc4c(c3)CC(C)O4)C(=O)C(=O)N2CCN2CCOCC2)cc1 (centres undefined) was read as TbPYK inhibitor -3%, Cycloheximide cs -2, NS1 function inh -32%, SARS PLpro yeast -3%, LmPK inh -3% and Shiga toxin inh -17.
COC(=O)c1ccc(N2CCCCC2)c(N)c1 was read as TbPYK inhibitor -20%, Cycloheximide cs 57*, NS1 function inh 1%, SARS PLpro yeast 0%, LmPK inh -1% and Shiga toxin inh 100*.
For O=C1/C(=C/c2cccs2)SC(=S)N1CCC(=O)N1CCCCC1CCO (centres undefined) the results were TbPYK inhibitor 6%, Cycloheximide cs 39*, NS1 function inh -19%, SARS PLpro yeast -4%, LmPK inh 4% and Shiga toxin inh 121*.
